Screening data from PubChem.
NALP3 yeast inh = inhibitors of NALP3 inflammasome in yeast | Yeast reconstituted NLRP3/ASC/caspase-1, beta-gal luminescence, 24 h | inhibition, % at 10 µM | 330,000 compounds, 0.39% hits | AID 2825;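 active means inhibition of 50% or more; inactive means inhibition below 50%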;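 further: plate controls were induced DMSO wells for no effect and uninduced yeast grown without galactose for full effect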
PfHsp90 yeast 2 = growth inhibition of yeast expressing Plasmodium Hsp90; AID 504621; S. cerevisiae expressing PfHsp90, BacTiter-Glo ATP, 48 h; yeast lacking PDR1 and PDR3 efflux regulators; inhibition, % at 9.4 µM; 310,000 compounds, 0.32% hits;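 active means every replicate shows inhibition above about 80%, whatever the replicate mean, limit read from the data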;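 further: 0% = DMSO neutral controls and 100% = 20 µM radicicol positive controls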
TIM10 inh = inhibits growth of TIM10 yeast strain; S. cerevisiae TIM10 strain growth, BacTiter-Glo luminescence, 24 h; inhibition, % at 10 µM; 330,000 compounds, 1.4% hits; AID 463195;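 active means inhibition of 40% or more at the single tested concentration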;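 further: wild-type TIM10 isogenic control strain grown at permissive 25 °C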
tim23-1 inh = growth inhibitors of tim23-1 mutant yeast; inhibition, % at 20 µM; 330,000 compounds, 1.3% hits; S. cerevisiae tim23-1 growth, BacTiter-Glo luminescence, 24 h;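 active means growth inhibition of the mutant yeast at or above 50%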;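 further: temperature-sensitive mutant grown at 25 °C; plate controls were DMSO-treated mutant yeast for no effect and medium wells lacking yeast for full effect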
tim10-1 inh = growth inhibitors of tim10-1 mutant yeast; 330,000 compounds, 2.2% hits; AID 463190; S. cerevisiae tim10-1 ts strain growth, BacTiter-Glo, 24 h; inhibition, % at 20 µM;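 active means inhibition of at least 40%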;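 further: mutant grown at 25 °C; 0% = DMSO wells with yeast and 100% = wells holding no yeast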
SKKanGAS inh = blocks kanamycin growth of S. pyogenes SKKanGAS strain; 300,000 compounds, 1.3% hits; inhibition, % at 7.5 µM; BacTiter-Glo, 6 h; AID 1662;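 active means mean replicate score, as percent of positive control median, at least 50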;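 further: strain carries kanamycin resistance gene driven by streptokinase promoter and grows in 40 µg/ml kanamycin; loss of luminescence reflects streptokinase promoter inhibition or plain growth inhibition; 0% = median of DMSO wells and 100% = positive control at its reference dose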
tim10-1 confirm = tim10-1 yeast growth inhibition, confirmed. shares compounds with tim10-1 inh. S. cerevisiae tim10-1 ts strain growth, BacTiter-Glo, 24 h. inhibition, % at 20 µM. 7,400 compounds, 56% hits. AID 463213;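 active means inhibition of yeast growth at or above a set limit in either of two repeat tests at 20 µM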;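 further: tim10-1 mutant grown at permissive 25 °C to find synthetic lethal compounds; 0% = DMSO yeast wells and 100% = medium wells without yeast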
An asterisk follows results filed as active. The list is not random: actives were taken first. Their share in the collection is about 4.6%.

For COC(=O)c1cc(Cl)cc(Cl)c1OS(=O)(=O)N(C)C the results were NALP3 yeast inh -16, PfHsp90 yeast 2 -3, TIM10 inh -3, tim23-1 inh 24, tim10-1 inh 41*, SKKanGAS inh -2 and tim10-1 confirm 10.
Screening COc1ccccc1CNC(=O)C1CCN(S(=O)(=O)c2ccc3c(c2)NC(=O)CO3)CC1 returned NALP3 yeast inh 2, PfHsp90 yeast 2 7, TIM10 inh 1, tim23-1 inh 15, tim10-1 inh 12 and SKKanGAS inh 3.
Cc1ccc(C)c(OC(=O)c2cccc(S(=O)(=O)N3CCN(C)CC3)c2)c1 was read as NALP3 yeast inh 14, PfHsp90 yeast 2 -17, TIM10 inh 25, tim23-1 inh 34, tim10-1 inh 42*, SKKanGAS inh 0 and tim10-1 confirm 18.
CN1CCN(CCCNC(=O)c2ccc(/C=C3\Oc4ccccc4N(Cc4ccccc4F)C3=O)cc2)CC1 was read as NALP3 yeast inh 12, PfHsp90 yeast 2 36, TIM10 inh 12, tim23-1 inh 32, tim10-1 inh 42*, SKKanGAS inh 4 and tim10-1 confirm 10.
`COc1ccc(C2C=C(C34CC5CC(CC(C5)C3)C4)NC(=S)N2)cc1` (configuration not stated) gave NALP3 yeast inh 13, PfHsp90 yeast 2 -9, TIM10 inh 22, tim23-1 inh 35, tim10-1 inh 43*, SKKanGAS inh 12 and tim10-1 confirm 30.
`CN(C)S(=O)(=O)Oc1ccsc1C(=O)Nc1ccc(Cl)c(Cl)c1` gave NALP3 yeast inh 26, PfHsp90 yeast 2 18, TIM10 inh 28, tim23-1 inh 26, tim10-1 inh 44*, SKKanGAS inh 7 and tim10-1 confirm 36*.
Screening O=S(=O)(c1cccc(COc2ccc(Cl)cc2Cl)c1)N1CCOCC1 returned NALP3 yeast inh -2, PfHsp90 yeast 2 14, TIM10 inh -13, tim23-1 inh 29, tim10-1 inh 24 and SKKanGAS inh -2.
`O=C(Cc1ccc(S(=O)(=O)N2CCOCC2)s1)Nc1ccc2c(c1)CCC2` gave NALP3 yeast inh -4, PfHsp90 yeast 2 -13, TIM10 inh 31, tim23-1 inh 27, tim10-1 inh 41*, SKKanGAS inh -9 and tim10-1 confirm 17.
`CCCc1cc(-c2nc(N)ncc2-c2csc(C)n2)c(O)cc1OC` gave NALP3 yeast inh 9, PfHsp90 yeast 2 24, TIM10 inh 40, tim23-1 inh 30, tim10-1 inh 43*, SKKanGAS inh -14 and tim10-1 confirm 27.
CCCCNC(=O)CNC(=S)N(Cc1ccccc1)Cc1cccs1 was read as NALP3 yeast inh -10, PfHsp90 yeast 2 -46, TIM10 inh 8, tim23-1 inh 14, tim10-1 inh 47*, SKKanGAS inh -1 and tim10-1 confirm 28.
O=C(OCC(=O)N1CCOCC1)c1ccc(Br)cc1 was read as NALP3 yeast inh 9, PfHsp90 yeast 2 10, TIM10 inh 8, tim23-1 inh 1, tim10-1 inh -25 and SKKanGAS inh 16.
For N#Cc1ccc(C(=O)NC23CC4CC(CC(C4)C2)C3)cc1 the results were NALP3 yeast inh 25, PfHsp90 yeast 2 -31, TIM10 inh 8, tim23-1 inh 26, tim10-1 inh 41*, SKKanGAS inh -3 and tim10-1 confirm 4.
Screening COc1cc(-c2nnc(COC(=O)CSc3cc(C)c4ccccc4n3)o2)cc(OC)c1OC returned NALP3 yeast inh 5, PfHsp90 yeast 2 63, TIM10 inh 6, tim23-1 inh 18, tim10-1 inh 40*, SKKanGAS inh -24 and tim10-1 confirm 17.
`O=C(NCCCNc1ccc(C(F)(F)F)cc1[N+](=O)[O-])c1ccc(Cl)cc1` gave NALP3 yeast inh 38, PfHsp90 yeast 2 12, TIM10 inh -4, tim23-1 inh 9, tim10-1 inh 46*, SKKanGAS inh 17 and tim10-1 confirm -2.
`O=C1CC(=C2c3ccccc3-c3ccccc32)C(=O)N1CCCCN1CCN(c2ccccc2)CC1` gave NALP3 yeast inh 30, TIM10 inh 28, tim23-1 inh 22, tim10-1 inh 8 and SKKanGAS inh 0.
`COc1ccc(S(=O)(=O)N2CCOCC2)cc1NC(=O)CSc1nnc2n1CCCCC2` gave NALP3 yeast inh 3, PfHsp90 yeast 2 -18, TIM10 inh -8, tim23-1 inh -14 and tim10-1 inh -15.
For CCOC(=O)/C(=N\Nc1ccccc1Cl)N(C)C1CCCCC1 the results were NALP3 yeast inh 4, PfHsp90 yeast 2 6, TIM10 inh -63, tim23-1 inh -8, tim10-1 inh -61 and SKKanGAS inh 27.
For CNc1sc(C(=O)c2ccccc2F)c(N)c1-c1nc2ccccc2s1 the results were NALP3 yeast inh 28, TIM10 inh 35, tim23-1 inh 24, tim10-1 inh 46*, SKKanGAS inh 39 and tim10-1 confirm 35*.
`O=C(CC(=O)c1ccccc1)Nc1ccc(Cl)cc1` gave NALP3 yeast inh 16, PfHsp90 yeast 2 3, TIM10 inh 10, tim23-1 inh 31, tim10-1 inh 6 and SKKanGAS inh 22.
Screening S=C(NCc1ccccc1)Nc1ccc(Cl)cc1 returned NALP3 yeast inh 33, PfHsp90 yeast 2 -24, TIM10 inh 27, tim23-1 inh 20, tim10-1 inh 36 and SKKanGAS inh 10.
Screening Cc1onc(-c2ccccc2)c1C(=O)NCc1ccccc1F returned NALP3 yeast inh 16, PfHsp90 yeast 2 7, TIM10 inh -16, tim23-1 inh 2, tim10-1 inh 0 and SKKanGAS inh -7.
O=C(NCc1cccc(C(F)(F)F)c1)c1ccc2c(c1)OCO2 was read as NALP3 yeast inh 35, PfHsp90 yeast 2 14, TIM10 inh -4, tim23-1 inh 21, tim10-1 inh 11 and SKKanGAS inh -4.
Screening Cc1ccc(C)c(NC2CCCCC2NS(=O)(=O)c2ccccc2)c1 (configuration not stated) returned NALP3 yeast inh 5, PfHsp90 yeast 2 13, TIM10 inh 25, tim23-1 inh 37, tim10-1 inh 46*, SKKanGAS inh 3 and tim10-1 confirm 22.
For O=C(NCc1ccco1)c1cc2ccc(O)cc2oc1=O the results were NALP3 yeast inh 1, TIM10 inh 34, tim23-1 inh 44, tim10-1 inh 55*, SKKanGAS inh 60* and tim10-1 confirm 46*.
N/C(=N\OC(=O)CCCc1ccccc1)c1ccccc1 was read as NALP3 yeast inh 13, PfHsp90 yeast 2 -4, TIM10 inh 35, tim23-1 inh 35, tim10-1 inh 45*, SKKanGAS inh 10 and tim10-1 confirm 44*.
For CN(Cc1ccccc1)c1ccc(S(=O)(=O)N2CCC(C(=O)O)CC2)cc1[N+](=O)[O-] the results were NALP3 yeast inh 17, PfHsp90 yeast 2 19, TIM10 inh 0, tim23-1 inh 12 and tim10-1 inh 12.
